# Data as given in ChEMBL document CHEMBL4513141, “CO-ADD screening of NIH (USA) - Clinical Collection” (2021).
# “And” between values parts separate entries of the source, which are not always exact repeats. Equal entries are not always repeated. Potency and affinity values are given separately.
# Key:
# Staphylococcus aureus = conditions: Concentration 20 uM, ASSAY_TEST Inhibition of Bacterial Growth, detection method Absorption (OD600), MEDIA CAMHB, plate type 384well, NBS, CORNING #3640, time 18 hr
# Escherichia coli = conditions: Concentration 20 uM, ASSAY_TEST Inhibition of Bacterial Growth, detection method Absorption (OD600), MEDIA CAMHB, plate type 384well, NBS, CORNING #3640, time 18 hr
Structure (SMILES),Inhibition (Staphylococcus aureus) [%],Inhibition (Escherichia coli) [%],Inhibition (Staphylococcus aureus; 20 µM),Inhibition (Escherichia coli; 20 µM)
Cc1ccccc1C(OCCN(C)C)c1ccccc1.Cl (centres undefined) [ORPHENADRINE HYDROCHLORIDE],13.17,-1.64,–,–
Cc1nccn1CC1CCc2c(c3ccccc3n2C)C1=O (centres undefined) [ONDANSETRON],4.05,7.33,–,–
COC(=O)Nc1nc2cc(C(=O)c3ccccc3)ccc2[nH]1 [MEBENDAZOLE],7.86,3.86,–,–
O=C1C(c2c(O)[nH]c3ccccc23)=Nc2ccccc21,2.27,-3.28,–,–
CC(=O)OCC(=O)[C@@]1(O)CC[C@H]2[C@@H]3CCC4=CC(=O)CC[C@]4(C)[C@H]3C(=O)C[C@@]21C [CORTISONE ACETATE],12.24,5.41,–,–
CCC(=O)[N-]S(=O)(=O)c1ccc(-c2c(-c3ccccc3)noc2C)cc1.[Na+] [PARECOXIB SODIUM],0.13,6.4,–,–
Nc1ncnc2c1ncn2[C@@H]1O[C@H](CO)[C@@H](O)[C@@H]1O [VIDARABINE],17.44,6.8,–,–
CN1CCC(=C2c3ccccc3CC(=O)c3sccc32)CC1.O=C(O)/C=C/C(=O)O [KETOTIFEN FUMARATE],6.88,3.55,–,–
COc1ccc(C2CNC(=O)C2)cc1OC1CCCC1 (centres undefined) [ROLIPRAM],10.42,5.39,–,–
NS(=O)(=O)c1cc(C(=O)O)c(NCc2ccco2)cc1Cl [FUROSEMIDE],14.48,-0.33,–,–
NS(=O)(=O)c1cc2c(cc1C(F)(F)F)NCNS2(=O)=O [HYDROFLUMETHIAZIDE],14.86,7.25,–,–
NC(=O)N1c2ccccc2C=Cc2ccccc21 [CARBAMAZEPINE],10.71,-3.33,–,–
C[C@]12C=CC(=O)C=C1CC[C@@H]1[C@@H]2[C@@H](O)C[C@@]2(C)[C@H]1CC[C@]2(O)C(=O)COC(=O)CCC(=O)[O-].[Na+] [PREDNISOLONE SODIUM SUCCINATE],5.71,1.73,–,–
CCCCC1=NC2(CCCC2)C(=O)N1Cc1ccc(-c2ccccc2-c2nnn[nH]2)cc1 [IRBESARTAN],6.34,-3.35,–,–
C[C@@H]1C[C@H]2[C@@H]3CCC4=CC(=O)C=C[C@]4(C)[C@@]3(F)[C@@H](O)C[C@]2(C)[C@@]1(O)C(=O)CO [DEXAMETHASONE],–,–,-14.23% and -13.77%,5.83% and 4.46%
CCC(=O)OCC(=O)[C@@]1(OC(=O)CC)[C@@H](C)C[C@H]2[C@@H]3CCC4=CC(=O)C=C[C@]4(C)[C@@]3(Cl)[C@@H](O)C[C@@]21C [BECLOMETHASONE DIPROPIONATE],4.92,-8.75,–,–
CC(=O)O.CNC(=N)NCCC[C@H](N)C(=O)O [TILARGININE ACETATE],-13.73,6.22,–,–
O=C(C1CCCCC1)N1CC(=O)N2CCc3ccccc3C2C1 (centres undefined) [PRAZIQUANTEL],20.65,3.85,–,–
CNCC[C@H](Oc1cccc2ccccc12)c1cccs1.Cl [DULOXETINE HYDROCHLORIDE],-17.99,4.45,–,–
NC(=O)N1c2ccccc2CC(=O)c2ccccc21 [OXCARBAZEPINE],15.1,-1.4,–,–
CC(C)NCC(O)c1cc(O)cc(O)c1 (centres undefined) [METAPROTERENOL],-6.69,-6.08,–,–
CN1CCC(=C2c3ccccc3C=Cc3ccccc32)CC1.Cl [CYPROHEPTADINE HYDROCHLORIDE],5.98,6.77,–,–
C=C1/C(=C\C=C2/CCC[C@]3(C)[C@@H]([C@H](C)CCCC(C)(C)O)CC[C@@H]23)C[C@@H](O)C[C@@H]1O [CALCITRIOL],3.12,7.51,–,–
Cc1ccc(-c2cc(C(F)(F)F)nn2-c2ccc(S(N)(=O)=O)cc2)cc1 [CELECOXIB],5.39,6.38,–,–
N[C@@H]1CONC1=O [CYCLOSERINE],14.71,1.47,–,–
CCN(CC)CCNC(=O)c1cc(Cl)c(N)cc1OC.Cl,7.88,-6.93,–,–
CCCCC[C@H](O)/C=C/[C@H]1[C@H](O)CC(=O)[C@@H]1CCCCCCC(=O)O [ALPROSTADIL],3.1,6.55,–,–
